Assay results taken from PubChem BioAssay AID1159554 (Broad Institute, 2015).
Where “and” joins values, the source holds several entries; their conditions need not be identical. Equal entries are not always repeated. Screen size: about 94,000 compounds; about 2,100 (2.2%) were called active. No stated cut-off is given here; in the data, active means activity change below about -80%; inconclusive means no clear call, values can overlap the other calls; inactive means above that. This excerpt belongs to a sample that is enriched for actives. Some structures have more than one record in an assay (separate samples or runs), and their calls can disagree.

experiment: Dd2 malaria parasite growth inhibition – SYBR Green fluorescence, single dose replicates, primary screen (AID 1159554); conditions: P. falciparum Dd2 growth, 72 h, at 10 µM, stronger effect = lower value

Activity change, -91.7% (active) and -72.1% (inactive):
c1ccc(-c2ccc(C3[C@@H]4CN(Cc5cccnc5)C[C@H]3N4)cc2)cc1 (stereo not given in full)

Activity change, active:
C[C@@H]1CCCCO[C@@H](CN(C)Cc2ccc(Cl)c(Cl)c2)[C@H](C)CN([C@H](C)CO)C(=O)c2cc(NC(=O)Nc3ccc(F)cc3)ccc2O1 -83%
C[C@@H]1CCCCO[C@H](CN(C)C(=O)NC2CCCCC2)[C@H](C)CN([C@H](C)CO)C(=O)c2cc(NC(=O)Nc3ccc(F)cc3)ccc2O1 -85.2%
C[C@@H]1CN([C@H](C)CO)C(=O)c2cccc(NC(=O)CCCCCC(=O)Nc3ccccc3N)c2O[C@H]1CN(C)Cc1ccc(Oc2ccccc2)cc1 -91.8%
C[C@@H]1CCCCO[C@H](CN(C)C(=O)Nc2ccc(C(F)(F)F)cc2)[C@@H](C)CN([C@@H](C)CO)C(=O)c2cc(NC(=O)Nc3cccc4ccccc34)ccc2O1 -88.3%
C[C@H]1CN([C@@H](C)CO)S(=O)(=O)c2ccc(C#Cc3ccccc3F)cc2O[C@@H]1CN(C)C(=O)c1ccc2c(c1)OCO2 -86.6%
Cc1noc(C)c1NC(=O)Nc1ccc2c(c1)CC(=O)N([C@@H](C)CO)C[C@@H](C)[C@H](CN(C)Cc1ccc(Oc3ccccc3)cc1)O2 -81.8%
Cc1cc(C(=O)Nc2cccc3c2O[C@@H](CN(C)Cc2ccc(C(=O)Nc4ccccc4N)cc2)[C@H](C)CN([C@@H](C)CO)C3=O)n(C)n1 -84.4%
C[C@H]1CCCCO[C@@H](CN(C)C(=O)C2CCCCC2)[C@@H](C)CN([C@@H](C)CO)C(=O)c2cc(NS(=O)(=O)c3cccs3)ccc2O1 -83.8%
Cc1ccc(S(=O)(=O)Nc2ccc3c(c2)C(=O)N([C@@H](C)CO)C[C@@H](C)[C@H](CN(C)C(=O)Nc2cccc4ccccc24)OCCCC[C@H](C)O3)cc1 -81.5%
Cc1ccccc1S(=O)(=O)N1CC(=O)N2[C@H](CO)[C@H](c3ccc(C#CC4CC4)cc3)[C@@H]2C1 -84.8%
C[C@@H]1CCCCO[C@H](CN(C)C(=O)Nc2ccc(C(F)(F)F)cc2)[C@H](C)CN([C@H](C)CO)C(=O)c2cc(NC(=O)Nc3ccc(C(F)(F)F)cc3)ccc2O1 -80.3%

Activity change, inactive:
COc1ccc(-c2ccc3c(c2)O[C@H](CN(C)Cc2ccccc2C(=O)O)[C@H](C)CN([C@@H](C)CO)S3(=O)=O)cc1 -14.1%
C[C@@H]1CN([C@H](C)CO)C(=O)Cc2cc(NC(=O)Nc3ccc4c(c3)OCO4)ccc2O[C@@H]1CN(C)Cc1ccc(C(=O)Nc2ccccc2N)cc1 -76.5%
O=C(Nc1cccc(Cl)c1)N[C@@H]1CC[C@@H](CCNC(=O)C2CCOCC2)O[C@@H]1CO -0.665%
CO[C@H]1CN(C)C(=O)c2ccc(NC(=O)C3CC3)cc2OC[C@@H](C)N(C)C[C@H]1C 24.8%
C[C@@H]1CN([C@H](C)CO)C(=O)Cc2cc(NC(=O)Nc3ccc4c(c3)OCO4)ccc2O[C@H]1CN(C)Cc1ccc(C(=O)O)cc1 21.4%
CN1CCN(C(=O)C[C@H]2C[C@@H]3c4cc(NS(=O)(=O)c5ccc(F)cc5)ccc4O[C@@H]3[C@@H](CO)O2)CC1 -2.3%
C[C@@H]1CCCCO[C@H](CN(C)C(=O)NC2CCCCC2)[C@H](C)CN([C@@H](C)CO)C(=O)c2cc(NC(=O)Nc3ccc(F)cc3)ccc2O1 -11.4%
C[C@H]1CN([C@@H](C)CO)C(=O)Cc2cc(NS(=O)(=O)c3ccccc3)ccc2O[C@H]1CN(C)Cc1ccc(C(=O)Nc2ccccc2N)cc1 -77.2%
CCCN(C)C[C@@H]1OCCCC[C@@H](C)Oc2ccc(NC(=O)Nc3ccc(C(F)(F)F)cc3)cc2C(=O)N([C@H](C)CO)C[C@H]1C -75.7%
O=C(Nc1ccccc1)N[C@@H]1CC[C@H](CCn2cc(-c3ccccc3F)nn2)O[C@@H]1CO -68%
COCCNC(=O)C[C@@H]1C[C@@H]2c3cc(NS(=O)(=O)c4ccccc4)ccc3O[C@@H]2[C@H](CO)O1 18.7%
COc1ccc(NC(=O)Nc2ccc3c(c2)C(=O)N([C@H](C)CO)C[C@H](C)[C@@H](CN(C)S(=O)(=O)c2ccc(OC)cc2)OCCCC[C@H](C)O3)cc1 0.392%
CCC(=O)N1C[C@@H](C)[C@H](OC)CN(C)C(=O)c2ccc(NC(=O)C3CCOCC3)cc2OC[C@@H]1C -9.88%
CCS(=O)(=O)N1CC2(CN(C(=O)c3ccc(F)cc3)[C@H](CO)c3c2c2ccc(OC)cc2n3C)C1 -2.54%
CCCC#Cc1ccc([C@H]2[C@H]3CN(C(=O)Nc4cccc(F)c4)CC(=O)N3[C@H]2CO)cc1 -4.18%
COCC(=O)Nc1ccc2c(c1)OC[C@H](C)N(C(=O)c1cnccn1)C[C@@H](C)[C@@H](OC)CN(C)C2=O -61.6%
COc1ccc2c3c(n(C)c2c1)[C@@H](CO)N(C(=O)NC1CCCC1)CC31CCN(C(C)=O)CC1 -2.48%
C[C@H]1CCCCO[C@@H](CN(C)Cc2ccc(C(F)(F)F)cc2)[C@@H](C)CN([C@@H](C)CO)C(=O)c2cc(NC(=O)Nc3ccccc3)ccc2O1 -74.7%
O=C([C@@H]1[C@@H](CO)[C@@H]2Cn3c(ccc(-c4cncnc4)c3=O)[C@@H]2N1C(=O)C1CCC1)N1CCCCC1 34%
Cc1ccc(-c2ccccc2[C@H]2[C@@H](C#N)N(c3ncc(-c4ccccc4)s3)[C@@H]2CO)cc1 -65.2%
Cc1ccccc1S(=O)(=O)N1CC(=O)N2[C@H](CO)[C@H](c3ccc(C#CCN(C)C)cc3)[C@H]2C1 -1.17%
CO[C@H]1CN(C)C(=O)c2ccc(NC(=O)C3CC3)cc2OC[C@H](C)N(Cc2ccncc2)C[C@@H]1C -31.5%
CCC(=O)N(C)C[C@H]1Oc2ncc(C#CC(C)C)cc2C(=O)N([C@@H](C)CO)C[C@H]1C 34.1%
COc1ccc2c3c([nH]c2c1)[C@@H](CO)N(C(C)=O)CC31CN(C(=O)Nc2ccc(F)cc2)C1 -0.229%
C[C@H](CO)N1C[C@H](C)[C@@H](CN(C)C(=O)Nc2ccccc2)Oc2c(NC(=O)CCCCCC(=O)Nc3ccccc3N)cccc2C1=O -26.6%
COc1ccc(C#Cc2cnc3c(c2)C(=O)N([C@H](C)CO)C[C@@H](C)[C@@H](CN(C)C(=O)CN(C)C)O3)cc1 -58.5%
C[C@@H]1CN([C@@H](C)CO)C(=O)c2cccc(NS(=O)(=O)c3cccs3)c2O[C@H]1CN(C)Cc1ccncc1 28.4%
CCCNC(=O)N[C@@H]1CC[C@@H](CCn2cc(C3CC3)nn2)O[C@@H]1CO 12.3%
C[C@@H](C(=O)N(C)C[C@H]1OCc2ccccc2-c2c(n(C)c3ccccc23)C(=O)N([C@@H](C)CO)C[C@@H]1C)c1ccccc1 -70%
COc1ccc(NC(=O)Nc2ccc3c(c2)C(=O)N([C@@H](C)CO)C[C@H](C)[C@H](CN(C)CC2CCCCC2)O3)cc1 13.9%
COc1cccc(-c2ccc([C@@H]3[C@@H](C#N)N(C(=O)c4ccccn4)[C@H]3CO)cc2)c1 -35.5%
COCC(=O)Nc1ccc2c(c1)C(=O)N(C)[C@H]1CC[C@@H](CC(=O)Nc3cn(C)nc3C)O[C@@H]1CO2 -1.96%
COc1ccccc1NC(=O)N[C@H]1CC[C@H](CCNC(=O)Cc2ccccn2)O[C@@H]1CO -4.42%
CNC(=O)C[C@@H]1CC[C@@H]2[C@H](COC[C@@H](O)CN2S(=O)(=O)c2ccccc2Cl)O1 24.5%
COc1ccc2c3c([nH]c2c1)[C@@H](CO)N(Cc1nccs1)CC31CCN(C(=O)C2CCCC2)CC1 -74.5%
CC(C)NC(=O)N(C)C[C@@H]1OCCCC[C@@H](C)Oc2ccc(NC(=O)Cc3ccccc3)cc2C(=O)N([C@H](C)CO)C[C@H]1C -13.3%
Cc1noc(C)c1NC(=O)N(C)C[C@H]1Oc2ccc(NC(=O)Cn3cnnn3)cc2CC(=O)N([C@H](C)CO)C[C@@H]1C 26.5%
N#Cc1cccc(-c2ccc(C3[C@H]4CNC[C@@H]3N4S(=O)(=O)c3ccc(-c4ccccc4)cc3)cc2)c1 (stereo not given in full) 14.1% and -40.8%
C[C@H](CO)N1C[C@H](C)[C@H](CN(C)C(=O)C2CCC2)Oc2ncc(C#CCc3ccccc3)cc2C1=O -34.2%
COc1cccc(C#Cc2cnc3c(c2)C(=O)N([C@@H](C)CO)C[C@H](C)[C@@H](CN(C)C(C)=O)O3)c1 -15.1%
Cc1ccc(S(=O)(=O)N2C[C@@H](O)COC[C@@H]3O[C@H](CC(=O)NCCCN(C)C)CC[C@H]32)cc1 -1.46%
CO[C@@H]1CN(C)C(=O)c2cc(NS(=O)(=O)c3ccccc3)ccc2OC[C@@H](C)N(C(=O)NC(C)C)C[C@@H]1C 20.8%
COCCNC(=O)[C@H]1[C@H](CO)[C@H]2Cn3c(ccc(-c4ccccc4F)c3=O)[C@H]2N1C(=O)C1CCC1 -8.98%
C/C=C/c1ccccc1[C@H]1[C@@H](C#N)N(C(C)=O)[C@@H]1CO 7.51%
C[C@H]1CN([C@@H](C)CO)C(=O)c2cccc(NC(=O)c3cnccn3)c2O[C@@H]1CN(C)Cc1ccc(Oc2ccccc2)cc1 -3.4%
CCS(=O)(=O)N1CCC2(CC1)CN(S(=O)(=O)c1ccc(C)cc1)[C@H](CO)c1[nH]c3cc(OC)ccc3c12 -53.4%
O=C(C[C@@H]1C=C[C@H](NC(=O)Nc2ccccc2F)[C@@H](CO)O1)NCc1ccccc1 -0.106%
C[C@H](CO)N1C[C@H](C)[C@@H](CN(C)Cc2ccc(C(=O)Nc3ccccc3N)cc2)Oc2c(NC(=O)C3CC3)cccc2C1=O -57.7%
